In PubChem BioAssay (EPA / NIEHS):
The source made the active and inactive calls. Rule for the calls: active = hit-call score of the fitted dose curve at least 0.9, where 1 is the maximum; inactive = score below 0.9.

Each compound was assayed against Cellular tumor antigen p53 (Homo sapiens) (UniProt P04637) (assay: ATG_p53_CIS: Attagene CIS-FACTORIAL HepG2 Assay for human p53 Transcription Factor (AID 2282994)). Conditions: HepG2 p53 cis-element reporter, Attagene mRNA; actives raise or lower the signal.
Protocol: ATG_CIS is a cell-based, multiplexed-readout assay that uses HepG2, a human liver cell line, with measurements taken at 24 hours after chemical dosing in a 24-well plate.ATG_p53_CIS is one of 52 assay component(s) measured or calculated from the ATG_CIS assay. It is designed to make measurements of mRNA induction, a form of inducible reporter, as detected with fluorescence intensity signals by Reverse transcription polymerase chain reaction (RT-PCR) and Capillary electrophoresis technology.Data from the assay component ATG_p53_CIS was analyzed into 1 assay endpoint. This assay endpoint, ATG_p53_CIS, was analyzed with bidirectional fitting relative to DMSO as the negative control and baseline of activity. Using a type of inducible reporter, measures of mRNA for gain or loss-of-signal activity can be used to understand the reporter gene at the transcription factor-level as they relate to the gene TP53. Furthermore, this assay endpoint can be referred to as a primary readout, because this assay has produced multiple assay endpoints where this one serves a reporter gene function. To generalize the intended target to other relatable targets, this assay endpoint is annotated to the dna binding intended target family, where the subfamily is tumor suppressor.
Human liver HepG2 cells are transiently transfected with multiple reporter transcription units (MRTUs) in 6-well plates using FuGene 6 reagent (Roche; 3 ml FuGene/1 mg DNA). The MRTU constructs are regulated by a cis-regulating element (promoter). […] A major difference between the CIS and TRANS system is that in CIS activities of endogenous TFs are measured, whereas the TRANS assay evaluates changes in activities of exogenous, chimeric NR-Gal4 proteins. […] At the end of 24 hour incubation, total RNA was isolated using TriZol reagent (Invitrogen). The isolated RNA is then reverse-transcribed using oligo(dT) primer and Mo-MLV reverse transcriptase (Invitrogen) with DNAse I (Ambion) treatment for 30 min. The one-tenth of the produced cDNA was amplified by PCR using Taq DNA polymerase (Invitrogen) and two reporter sequence-specific primers. The PCR products were fluorescently labeled by primer extension with 6-arboxyfluorescein (6-FAM) 5'-labeled reporter sequence-specific primer (2 min at 95 C, 20 s at 68 C and 10 min at 72 C) and these products were digested with 5U of HpaI (New England Biolabs) for 2h at 37 C. The fragments were purified using Qiaquick PCR columns (Qiagen), analyzed on an ABI 3130xL genetic analyzer (Applied Biosystems) with peak positions identified by using a set of X-rhodamine (ROX)-labeled MapMarker1000 molecular weight standards (BioVentures). The raw capillary electrophoresis data was processed using Attagraph software (Attagene).

Sequence of Cellular tumor antigen p53 (Homo sapiens) (P04637 whole entry, looked up): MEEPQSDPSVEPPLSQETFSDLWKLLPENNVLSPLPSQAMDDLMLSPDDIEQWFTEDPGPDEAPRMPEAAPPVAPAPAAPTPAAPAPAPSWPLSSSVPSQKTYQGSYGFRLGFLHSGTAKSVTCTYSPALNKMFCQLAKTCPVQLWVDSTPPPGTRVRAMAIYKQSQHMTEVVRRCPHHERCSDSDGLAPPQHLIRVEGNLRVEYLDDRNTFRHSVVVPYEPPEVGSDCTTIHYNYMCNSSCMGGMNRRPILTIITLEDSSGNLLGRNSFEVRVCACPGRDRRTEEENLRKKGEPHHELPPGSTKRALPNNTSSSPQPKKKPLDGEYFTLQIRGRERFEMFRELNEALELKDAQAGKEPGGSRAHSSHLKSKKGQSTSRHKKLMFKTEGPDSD

Question: For CC(CCO)CCc1ccccc1 (stereo not given), which outcome is on record?
Answer: The outcome was “inactive”.

Question: How did the outcome turn out when COC(=O)OC was run?
Answer: Its outcome is “inactive”.

Question: OC1OC[C@@H](O)[C@H](O)[C@H]1O (stereo not given in full) was tested. Which outcome did it give?
Answer: The outcome was “inactive”.

Question: Which outcome does the source give for CC(=O)C(=O)O here?
Answer: The outcome was “inactive”.

Question: Which outcome does the source give for CCN(CC)c1ccc2c(-c3ccccc3C(=O)O)c3ccc(=[N+](CC)CC)cc-3oc2c1 here?
Answer: Its outcome is “inactive”.

Question: With O=Cc1ccc(Cl)c([N+](=O)[O-])c1 as the compound, how does the AC50 read?
Answer: Its AC50 is 54.5 µM (active).

Question: How did the outcome turn out when C/C=C(\C)C(=O)OCc1ccccc1 was run?
Answer: The outcome was “inactive”.

Question: Which AC50 does the source give for CC1CCC(C(C)CS)CC1S (stereo not given) here?
Answer: The AC50 was 52.6 µM (active).

Question: Which outcome does the source give for OC[C@H]1O[C@H](O[C@]2(CCl)O[C@H](CCl)[C@@H](O)[C@@H]2O)[C@H](O)[C@@H](O)[C@H]1Cl here?
Answer: The outcome was “inactive”.

Question: For CCC(=O)OCCC(C)CCC=C(C)C (stereo not given), which outcome is on record?
Answer: The outcome was “inactive”.

Question: Cc1ccc(C=O)s1 was tested. Which outcome did it give?
Answer: The outcome was “inactive”.

Question: Which outcome does the source give for CC1(C)[C@@H]2CC[C@@]1(C)[C@H](O)C2 here?
Answer: The outcome was “inactive”.

Question: How did the outcome turn out when CC(CC(C)(C)C)CC(C)(C)CC(C)(C)C (stereo not given) was run?
Answer: The outcome was “inactive”.

Question: Which outcome does the source give for C=CC(C)(C)O here?
Answer: The outcome was “inactive”.

Question: With O=S(=O)(O)c1ccc(O)c2ncccc12 as the compound, how does the outcome read?
Answer: Its outcome is “inactive”.

Question: For O=C(O)c1cccc([N+](=O)[O-])c1, which outcome is on record?
Answer: The outcome was “inactive”.

Question: With CC1CCC(C(C)(C)O)CC1 (stereo not given) as the compound, how does the outcome read?
Answer: Its outcome is “inactive”.

Question: How did the outcome turn out when CCCCO was run?
Answer: The outcome was “inactive”.

Question: For CCCCCCCCCCCCN(CCCCCCCCCCCC)CCCCCCCCCCCC, which outcome is on record?
Answer: The outcome was “inactive”.

Question: For C=C(C)C(=O)O[C@H]1C[C@@H]2CC[C@@]1(C)C2(C)C, which AC50 is on record?
Answer: The AC50 was 145 µM (active).

Question: How did the outcome turn out when Cc1cc(C2(c3cc(C)c(O)cc3C)OS(=O)(=O)c3ccccc32)c(C)cc1O was run?
Answer: Its outcome is “inactive”.

Question: How did the outcome turn out when O=S(=O)(O)c1cccc2c(S(=O)(=O)O)cccc12 was run?
Answer: Its outcome is “inactive”.

Question: CCCCCCCCCCN was tested. Which outcome did it give?
Answer: The outcome was “inactive”.

Question: For C=C(C)C1CCC(C)CC1O (stereo not given), which outcome is on record?
Answer: The outcome was “inactive”.

Question: Which outcome does the source give for CC(=O)OCCC(C)CC(C)(C)C (stereo not given) here?
Answer: Its outcome is “inactive”.

Question: How did the outcome turn out when O=C=NC1CCC(CC2CCC(N=C=O)CC2)CC1 (stereo not given) was run?
Answer: The outcome was “inactive”.

Question: With C=C(C)[C@@H]1CCC2=CC(=O)C[C@@H](C)[C@]2(C)C1 as the compound, how does the outcome read?
Answer: The outcome was “inactive”.

Question: Which outcome does the source give for C=C[C@@H](C)CCC=C(C)C here?
Answer: The outcome was “inactive”.

Question: Which outcome does the source give for CC(=O)Nc1ccc(CC(=O)O)cc1 here?
Answer: Its outcome is “inactive”.

Question: How did the outcome turn out when O=C(O)CCCCCCCC(=O)O was run?
Answer: The outcome was “inactive”.

Question: With CC(=O)O[C@]1(C(C)=O)CC[C@H]2[C@@H]3C[C@H](C)C4=CC(=O)CC[C@]4(C)[C@H]3CC[C@@]21C as the compound, how does the AC50 read?
Answer: The AC50 was 34.9 µM (active).

Question: For Clc1nc(C(Cl)(Cl)Cl)c(Cl)c(Cl)c1Cl, which outcome is on record?
Answer: The outcome was “inactive”.

Question: With O=C(O)c1ccc([N+](=O)[O-])cc1 as the compound, how does the outcome read?
Answer: The outcome was “inactive”.

Question: With CC1(C)C(=O)N(Br)C(=O)N1Cl as the compound, how does the outcome read?
Answer: The outcome was “inactive”.

Question: CCCCCCCCCCCCCCCC(=O)OC[C@H](O)[C@H]1OC(=O)C(O)=C1O was tested. Which outcome did it give?
Answer: The outcome was “inactive”.

Question: For CCOC(=S)SSC(=S)OCC, which outcome is on record?
Answer: The outcome was “inactive”.

Question: With CCCCNC(=O)NS(=O)(=O)c1ccc(C)cc1 as the compound, how does the outcome read?
Answer: The outcome was “inactive”.

Question: With CC1=CCC(O)(C(C)C)CC1 (stereo not given) as the compound, how does the outcome read?
Answer: The outcome was “inactive”.

Question: With COc1cc(C=O)ccc1OC(=O)C(C)C as the compound, how does the outcome read?
Answer: Its outcome is “inactive”.

Question: How did the outcome turn out when CCCCCCCCCCCCCCCCCC(=O)OCC(CC)CCCC (stereo not given) was run?
Answer: The outcome was “inactive”.
